Reference: PubChem BioAssay (EPA / NIEHS)
The source made the active and inactive calls. Rule for the calls: active = hit-call score of the fitted dose curve at least 0.9, where 1 is the maximum; inactive = score below 0.9.

How the values were obtained:
[1] = APR_HepG2_P-H2AX_72hr: Apredica 72-hour HepG2 Assay for H2AX Phosphorylation (AID 2282916); details: imaging, actives raise or lower the signal;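 note: phospho-histone H2A.x immunostain intensity per cell marking DNA damage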
In short: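 Readout: phospho-H2A.x immunofluorescence (FITC secondary) plus Hoechst nuclear stain, high-content imaging at 20x, six fields/well. HepG2, 72 hr compound exposure, 0.39–200 uM, final DMSO 0.5% v/v. Gain or loss fitted relative to DMSO baseline.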

[2] = APR_HepG2_MitoMembPot_72hr: Apredica 72-hour HepG2 Assay for Mitochondrial Membrane Potential (AID 2282917); details: imaging, actives raise or lower the signal
In short: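 HepG2 cells dosed 72 hr with compound at 0.39–200 uM in duplicate, 0.5% v/v DMSO final. Mitochondria stained with 250 nM MitoTracker Red CMXRos for 30 min before formaldehyde fixation, imaged by high-content fluorescence; bidirectional fit versus DMSO.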

[3] = APR_HepG2_MitoticArrest_72hr: Apredica 72-hour HepG2 Assay for Mitotic Arrest (AID 2282918); details: high-content imaging, actives raise or lower the signal
In short: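 HepG2 cells treated 72 h at 0.39–200 uM, 0.5% DMSO final; formaldehyde-fixed, stained with Hoechst 33342 and phospho-histone H3 antibody, imaged by high-content fluorescence; bidirectional fit versus DMSO.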

[4] = APR_HepG2_MicrotubuleCSK_72hr: Apredica 72-hour HepG2 Assay for Microtubule CSK Stabilty (AID 2282919); details: HepG2 microtubule cytoskeleton, high-content imaging, actives raise or lower the signal
In short: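 HepG2, 72 hr cmpd exposure, 0.39–200 uM (10 pts, duplicate), 0.5% DMSO. 3.7% formaldehyde fix, 0.5% Triton perm, anti-alpha-tubulin/Cy5 plus Hoechst. HCS fluorescence intensity; bidirectional fit vs DMSO baseline; taxol as positive control.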

[5] = APR_HepG2_P-H2AX_24hr: Apredica 24-hour HepG2 Assay for H2AX Phosphorylation (AID 2282920); details: high-content imaging, actives raise or lower the signal
In short: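 HepG2 cells dosed 24 h at 0.39–200 uM (10 points, duplicate, 0.5% DMSO final). Formaldehyde-fixed and permeabilized, then immunostained for phospho-H2A.x with Hoechst. Fluorescence quantified by high-content imaging, fitted bidirectionally versus DMSO.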

[6] = APR_HepG2_StressKinase_72hr: Apredica 72-hour HepG2 Assay for Stress Kinase (AID 2282921); details: HepG2 stress kinase (phospho-c-Jun) imaging, actives raise or lower the signal
In short: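 Phospho-c-Jun immunofluorescence measured by high-content imaging at 20x, six fields per well; bidirectional curve fitting against DMSO as baseline. Dosing: 0.39–200 uM, 72 h, 0.5% DMSO final.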

[7] = APR_HepG2_StressKinase_24hr: Apredica 24-hour HepG2 Assay for Stress Kinase (AID 2282922); details: HepG2 stress kinase (phospho-c-Jun) imaging, actives raise or lower the signal
In short: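 Read-out: phospho-c-Jun immunofluorescence (Cy3 secondary) quantified by high-content imaging at 20x, nuclei defined by Hoechst 33342. Human HepG2 liver cells dosed 24 hr, 0.39–200 uM, DMSO 0.5% v/v; gain or loss of signal fitted relative to DMSO.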

[8] = APR_HepG2_p53Act_72hr: Apredica 72-hour HepG2 Assay for p53 Activation (AID 2282923); details: high-content imaging, actives raise or lower the signal;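 note: average cellular p53 protein immunofluorescence intensity in HepG2 cells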
In short: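 Readout: p53 immunofluorescence quantified by automated high-content imaging at 20x, six fields per well, nuclei located via Hoechst. Dosing ran 72 hr over ten concentrations from 0.39 to 200 uM; bidirectional curve fitting against DMSO baseline.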

[9] = APR_HepG2_MitoMass_72hr: Apredica 72-hour HepG2 Assay for Mitochondrial Mass (AID 2282924); details: high-content imaging, actives raise or lower the signal;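 note: MitoTracker Red CMXRos stain intensity per cell imaged as mitochondrial mass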
In short: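 Read-out: MitoTracker Red fluorescence intensity from automated imaging (20x, six fields per well) in human HepG2 liver cells. Dosing ran 72 hr, 0.39–200 uM, 0.5% DMSO; bidirectional curve fitting versus DMSO baseline.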

[10] = APR_HepG2_NuclearSize_72hr: Apredica 72-hour HepG2 Assay for Nuclear Size (AID 2282925); details: high-content imaging, actives raise or lower the signal
In short: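 Read-out: nuclear diameter from Hoechst 33342 images (ArrayScan, 20x, six fields/well), via cell-cycle image analysis. HepG2 were dosed 0.39–200 uM for 72 hr in 0.5% DMSO. Bidirectional fit relative to DMSO.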

[11] = ATG_CRE_CIS: Attagene CIS-FACTORIAL HepG2 Assay for human cAMP Responsive Element (CRE) binding protein 3 (AID 2282926); details: HepG2 CRE cis-reporter, Attagene multiplexed mRNA; actives raise or lower the signal
In short: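 Induced reporter mRNA from a CRE cis element, measured in HepG2 among many multiplexed units at 24 h. Detection used RT-PCR plus capillary electrophoresis of fluorescent fragments; DMSO served as negative control.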

[12] = biological target: CCAAT/enhancer-binding protein beta (Homo sapiens) (UniProt P17676); assay: ATG_C_EBP_CIS: Attagene CIS-FACTORIAL HepG2 Assay for human CCAAT/Enhancer Binding Protein (C/EBP) beta (AID 2282927); details: HepG2 Attagene cis-factorial transcription factor reporter; actives raise or lower the signal
In short: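 HepG2, transient MRTU transfection, 24 h treatment. RT-PCR plus CE fluorescence; DMSO negative control, bidirectional fit.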

[13] = ATG_CMV_CIS: Attagene CIS-FACTORIAL HepG2 Assay for human CMV (Internal Marker) (AID 2282928); details: HepG2 CMV promoter reporter, transcription factor profiling; actives raise or lower the signal;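 note: endpoint acts as a background internal control marker rather than a target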
In short: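 Bidirectional fits against DMSO are applied to reporter mRNA, read by RT-PCR with capillary electrophoresis, from HepG2 cells exposed 24 h. The endpoint serves as an internal CMV background marker within the cis-factorial reporter panel.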

[14] = ATG_DR4_LXR_CIS: Attagene CIS-FACTORIAL HepG2 Assay for human Liver X Receptor (LXR), DR4 submotif (AID 2282929); details: HepG2 Attagene DR4 cis-reporter, mRNA transcription; actives raise or lower the signal
In short: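 Cells were transfected with multiple reporter transcription units, exposed to chemicals for 24 hours, then lysed for RNA. Reporter mRNA induction was measured by RT-PCR with capillary electrophoresis detection and fitted in both directions relative to DMSO.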

[15] = biological target: Aryl hydrocarbon receptor (Homo sapiens) (UniProt P35869); assay: ATG_Ahr_CIS: Attagene CIS-FACTORIAL HepG2 Assay for human Aryl Hydrocarbon Receptor (Ahr) (AID 2282930); details: HepG2 AhR cis-factorial reporter transcription; actives raise or lower the signal
In short: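 Endogenous factor activity is tracked through cis-promoter reporter units transfected into HepG2 cells. Transcript levels at 24 h are read by fluorescent RT-PCR and capillary electrophoresis, with activity in either direction scored relative to DMSO.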

[16] = ATG_AP_1_CIS: Attagene CIS-FACTORIAL HepG2 Assay for human Activator Protein 1 (AP-1) (AID 2282931); details: HepG2 Attagene cis-factorial AP-1 reporter mRNA; actives raise or lower the signal
In short: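 Endogenous transcription-factor activity in human HepG2 liver cells is read through a cis-promoter reporter transcript, sampled 24 h after dosing. Detection uses RT-PCR with capillary electrophoresis; values come from bidirectional fitting relative to DMSO.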

[17] = ATG_AP_2_CIS: Attagene CIS-FACTORIAL HepG2 Assay for human Activator Protein 2 (AP-2) (AID 2282932); details: HepG2 AP-2 cis-reporter, Attagene transcription factor profiling; actives raise or lower the signal
In short: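 Read-out: fluorescent reporter mRNA via RT-PCR and capillary electrophoresis, 24 h post-dose in transiently transfected HepG2. Endogenous factors drive cis-promoter reporters; gain or loss of signal fitted bidirectionally against DMSO.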

[18] = ATG_BRE_CIS: Attagene CIS-FACTORIAL HepG2 Assay for human Bone Morphogenetic Protein (BMP) Response Element (BRE) (AID 2282933); details: HepG2 BMP response element reporter, Attagene transcription factor profiling; actives raise or lower the signal
In short: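 Endogenous transcription factor activity at a BMP response element was monitored in transfected HepG2 cells 24 h after dosing. Fluorescent RT-PCR products were resolved by capillary electrophoresis, and activity was fitted in both directions versus DMSO.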

[19] = biological target: Retinoic acid receptor alpha (Homo sapiens) (UniProt P10276); assay: ATG_DR5_RAR_CIS: Attagene CIS-FACTORIAL HepG2 Assay for human Retinoic Acid Receptor Alpha (RARE), DR5 submotif (AID 2282934); details: HepG2 Attagene cis-factorial RARE DR5 reporter, mRNA; actives raise or lower the signal;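 for AC50: reporter responds to endogenous RAR alpha beta and gamma in HepG2 not RARA alone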
In short: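 After 24 h of chemical exposure, transiently transfected HepG2 cells were lysed for total RNA; the DR5-regulated reporter transcript was quantified via RT-PCR and capillary electrophoresis, with activity fitted bidirectionally against DMSO.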

[20] = biological target: Transcription factor E2F1 (Homo sapiens) (UniProt Q01094); assay: ATG_E2F_CIS: Attagene CIS-FACTORIAL HepG2 Assay for human E2F Transcription Factor 1 (AID 2282935); details: HepG2 Attagene cis-reporter, E2F reporter RNA transcripts; actives raise or lower the signal
In short: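 Transient MRTU transfection of HepG2; 24 h compound exposure; RNA → oligo(dT) RT → PCR → FAM label → HpaI cut → CE fluorescence. Gain/loss of signal fit against DMSO.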

Measured: AC50

Sequence of CCAAT/enhancer-binding protein beta (Homo sapiens) (P17676 whole entry, looked up): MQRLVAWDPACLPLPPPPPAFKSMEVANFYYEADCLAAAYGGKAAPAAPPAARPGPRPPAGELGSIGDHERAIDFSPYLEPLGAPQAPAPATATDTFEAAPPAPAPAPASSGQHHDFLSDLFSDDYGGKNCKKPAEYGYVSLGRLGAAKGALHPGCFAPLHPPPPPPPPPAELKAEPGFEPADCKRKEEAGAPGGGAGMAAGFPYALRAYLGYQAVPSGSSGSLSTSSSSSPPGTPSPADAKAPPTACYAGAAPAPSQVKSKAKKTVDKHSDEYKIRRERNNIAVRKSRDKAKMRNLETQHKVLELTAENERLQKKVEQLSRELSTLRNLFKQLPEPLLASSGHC
Sequence of Aryl hydrocarbon receptor (Homo sapiens) (P35869 whole entry, looked up): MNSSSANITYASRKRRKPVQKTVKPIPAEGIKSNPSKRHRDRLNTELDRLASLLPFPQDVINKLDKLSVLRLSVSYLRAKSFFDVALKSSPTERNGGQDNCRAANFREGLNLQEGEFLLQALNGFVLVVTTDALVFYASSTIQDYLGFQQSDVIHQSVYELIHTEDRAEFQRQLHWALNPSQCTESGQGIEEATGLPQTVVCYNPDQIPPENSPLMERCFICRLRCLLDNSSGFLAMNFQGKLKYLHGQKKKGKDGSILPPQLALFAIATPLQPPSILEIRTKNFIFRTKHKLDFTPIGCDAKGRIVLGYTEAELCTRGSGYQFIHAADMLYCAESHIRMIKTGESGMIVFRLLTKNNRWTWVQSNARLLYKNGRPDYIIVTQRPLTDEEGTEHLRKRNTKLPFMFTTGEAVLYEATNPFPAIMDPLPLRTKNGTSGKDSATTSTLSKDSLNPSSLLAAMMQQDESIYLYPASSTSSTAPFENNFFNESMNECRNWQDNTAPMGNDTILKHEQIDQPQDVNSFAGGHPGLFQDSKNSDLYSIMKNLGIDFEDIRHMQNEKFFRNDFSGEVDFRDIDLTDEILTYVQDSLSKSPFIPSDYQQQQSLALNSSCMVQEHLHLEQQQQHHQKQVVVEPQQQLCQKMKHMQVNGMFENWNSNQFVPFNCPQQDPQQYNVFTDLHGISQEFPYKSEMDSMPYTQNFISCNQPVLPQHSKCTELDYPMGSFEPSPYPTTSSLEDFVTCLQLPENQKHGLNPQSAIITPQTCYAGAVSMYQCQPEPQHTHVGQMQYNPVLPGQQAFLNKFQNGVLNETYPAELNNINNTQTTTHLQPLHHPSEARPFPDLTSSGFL
Sequence of Retinoic acid receptor alpha (Homo sapiens) (P10276 whole entry, looked up): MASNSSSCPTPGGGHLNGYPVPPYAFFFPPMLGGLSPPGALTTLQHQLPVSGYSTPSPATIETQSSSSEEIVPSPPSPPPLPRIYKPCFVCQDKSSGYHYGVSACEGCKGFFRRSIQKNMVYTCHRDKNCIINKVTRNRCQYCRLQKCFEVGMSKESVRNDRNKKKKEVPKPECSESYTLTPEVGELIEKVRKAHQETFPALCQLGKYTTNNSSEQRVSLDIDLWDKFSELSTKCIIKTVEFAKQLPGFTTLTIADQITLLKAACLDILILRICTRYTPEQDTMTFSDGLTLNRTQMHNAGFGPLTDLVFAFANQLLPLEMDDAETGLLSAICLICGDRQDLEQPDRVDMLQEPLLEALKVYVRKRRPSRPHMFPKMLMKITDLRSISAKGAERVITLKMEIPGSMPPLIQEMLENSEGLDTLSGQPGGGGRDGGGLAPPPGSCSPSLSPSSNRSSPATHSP
Sequence of Transcription factor E2F1 (Homo sapiens) (Q01094 whole entry, looked up): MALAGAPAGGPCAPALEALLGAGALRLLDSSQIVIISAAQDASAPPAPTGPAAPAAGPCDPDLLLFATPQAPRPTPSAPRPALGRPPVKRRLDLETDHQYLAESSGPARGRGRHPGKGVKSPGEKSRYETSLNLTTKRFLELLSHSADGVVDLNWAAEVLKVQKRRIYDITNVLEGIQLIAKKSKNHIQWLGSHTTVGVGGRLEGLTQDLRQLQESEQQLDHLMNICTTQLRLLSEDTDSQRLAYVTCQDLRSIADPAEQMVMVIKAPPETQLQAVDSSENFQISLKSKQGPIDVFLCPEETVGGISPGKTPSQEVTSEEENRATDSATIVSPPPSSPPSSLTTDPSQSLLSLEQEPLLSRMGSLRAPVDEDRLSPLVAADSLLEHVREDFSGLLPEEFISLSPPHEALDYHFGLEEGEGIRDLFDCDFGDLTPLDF

COc1cccc(C(=O)NN(C(=O)c2cc(C)cc(C)c2)C(C)(C)C)c1C
active: [14] 50 µM | [17] 13.1 µM
inactive: all other assays above

CCOP(=S)(OCC)OC(Cl)C(Cl)(Cl)Cl (stereo not given)
active: [4] 109 µM | [11] 25.3 µM | [12] 30.3 µM | [13] 71.1 µM
inactive: all other assays above

COc1ccc(C(=CC(=O)N2CCOCC2)c2ccc(Cl)cc2)cc1OC
active: [11] 10.9 µM | [12] 5.02 µM | [13] 2.48 µM | [18] 11.9 µM
inactive: all other assays above

CCCCOC(=O)c1ccccc1C(=O)O
inactive: all assays above

CCCCN(CC)c1c([N+](=O)[O-])cc(C(F)(F)F)cc1[N+](=O)[O-]
active: [19] 20.1 µM
inactive: all other assays above

CSc1nc(NC(C)C)nc(NC(C)C)n1
active: [19] 21.9 µM
inactive: all other assays above

CC(=NC#N)N(C)Cc1ccc(Cl)nc1
inactive: all assays above

CC(Oc1cccc(Cl)c1)C(=O)O (stereo not given)
inactive: all assays above

CCCCSP(=O)(SCCCC)SCCCC
active: [2] 157 µM | [13] 39.3 µM | [14] 72.9 µM | [16] 70.1 µM | [18] 40.1 µM | [20] 58.3 µM
inactive: all other assays above

CON=C(C(=O)OC)c1ccccc1CON=C(C)c1cccc(C(F)(F)F)c1
active: [4] 0.309 µM | [12] 66.7 µM | [14] 24 µM | [18] 25 µM
inactive: all other assays above

CN1COCN(Cc2cnc(Cl)s2)C1=N[N+](=O)[O-]
inactive: all assays above

FC(F)C(F)(F)OCC(Cn1cncn1)c1ccc(Cl)cc1Cl (stereo not given)
active: [1] 105 µM | [3] 100 µM | [4] 84.6 µM | [8] 116 µM | [11] 23.2 µM | [13] 16.2 µM | [14] 50 µM | [15] 33.3 µM | [18] 58.4 µM | [19] 13 µM
inactive: [2] | [5] | [6] | [7] | [9] | [10] | [12] | [16] | [17] | [20]

C[N+]1(C)CCCCC1
inactive: all assays above
